Results on 35 targets are retold here after the supplement of paper PMC10849652.

Targets with a hit are over-represented here; the source holds about 7,900 in all. About 0.6% of all pairs of compound and target were hits.

Chain of UniProt Q12873 (Q12873 whole entry, looked up): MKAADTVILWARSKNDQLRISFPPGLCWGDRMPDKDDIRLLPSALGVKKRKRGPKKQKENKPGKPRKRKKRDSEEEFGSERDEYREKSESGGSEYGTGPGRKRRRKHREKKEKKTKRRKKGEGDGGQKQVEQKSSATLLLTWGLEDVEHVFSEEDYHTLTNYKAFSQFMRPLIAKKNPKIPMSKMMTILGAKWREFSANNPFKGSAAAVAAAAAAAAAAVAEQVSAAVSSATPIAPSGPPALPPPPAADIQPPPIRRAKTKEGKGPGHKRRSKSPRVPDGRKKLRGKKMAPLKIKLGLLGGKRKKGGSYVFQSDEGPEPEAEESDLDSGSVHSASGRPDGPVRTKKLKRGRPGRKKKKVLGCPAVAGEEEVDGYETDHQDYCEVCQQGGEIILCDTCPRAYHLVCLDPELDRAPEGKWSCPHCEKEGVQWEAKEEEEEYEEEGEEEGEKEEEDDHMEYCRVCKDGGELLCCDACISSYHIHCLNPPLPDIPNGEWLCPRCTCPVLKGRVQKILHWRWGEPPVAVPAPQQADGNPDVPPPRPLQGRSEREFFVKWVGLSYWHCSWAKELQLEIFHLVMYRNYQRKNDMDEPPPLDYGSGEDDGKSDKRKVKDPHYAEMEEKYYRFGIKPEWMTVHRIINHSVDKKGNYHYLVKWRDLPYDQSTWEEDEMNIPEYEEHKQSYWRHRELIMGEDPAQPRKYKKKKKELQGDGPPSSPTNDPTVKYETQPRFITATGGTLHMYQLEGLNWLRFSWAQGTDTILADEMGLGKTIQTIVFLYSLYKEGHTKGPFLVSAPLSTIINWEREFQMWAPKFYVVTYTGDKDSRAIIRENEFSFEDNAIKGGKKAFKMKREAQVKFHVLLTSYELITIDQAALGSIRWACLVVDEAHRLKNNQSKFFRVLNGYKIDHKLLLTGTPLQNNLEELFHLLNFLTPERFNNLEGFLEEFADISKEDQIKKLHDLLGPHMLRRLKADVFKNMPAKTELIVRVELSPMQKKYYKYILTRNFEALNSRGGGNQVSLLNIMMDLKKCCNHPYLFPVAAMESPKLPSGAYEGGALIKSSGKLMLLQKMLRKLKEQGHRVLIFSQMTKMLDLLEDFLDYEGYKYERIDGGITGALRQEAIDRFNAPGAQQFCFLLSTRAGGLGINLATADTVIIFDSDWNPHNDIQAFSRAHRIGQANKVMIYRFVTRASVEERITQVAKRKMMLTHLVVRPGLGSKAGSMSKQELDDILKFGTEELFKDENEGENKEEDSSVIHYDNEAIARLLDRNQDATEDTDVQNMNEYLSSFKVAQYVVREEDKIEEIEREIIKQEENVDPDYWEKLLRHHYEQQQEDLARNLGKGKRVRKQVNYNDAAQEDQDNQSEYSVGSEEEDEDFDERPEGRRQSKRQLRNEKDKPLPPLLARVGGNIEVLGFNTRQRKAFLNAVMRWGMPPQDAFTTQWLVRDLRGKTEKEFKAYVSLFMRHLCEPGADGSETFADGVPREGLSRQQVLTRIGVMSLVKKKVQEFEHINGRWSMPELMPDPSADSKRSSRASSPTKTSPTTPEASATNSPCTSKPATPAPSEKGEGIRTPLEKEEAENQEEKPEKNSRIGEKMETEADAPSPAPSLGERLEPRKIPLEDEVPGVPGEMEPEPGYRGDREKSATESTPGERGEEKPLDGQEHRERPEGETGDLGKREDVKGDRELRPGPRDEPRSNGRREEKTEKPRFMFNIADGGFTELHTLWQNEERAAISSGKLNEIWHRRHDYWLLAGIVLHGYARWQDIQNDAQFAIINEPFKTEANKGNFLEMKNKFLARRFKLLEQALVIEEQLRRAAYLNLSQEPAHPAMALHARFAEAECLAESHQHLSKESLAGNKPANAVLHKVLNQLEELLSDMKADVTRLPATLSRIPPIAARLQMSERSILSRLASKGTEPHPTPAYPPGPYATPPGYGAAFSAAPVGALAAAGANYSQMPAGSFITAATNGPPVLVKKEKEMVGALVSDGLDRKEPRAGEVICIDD
Chain of UniProt Q8NHZ8 (Q8NHZ8 whole entry, looked up): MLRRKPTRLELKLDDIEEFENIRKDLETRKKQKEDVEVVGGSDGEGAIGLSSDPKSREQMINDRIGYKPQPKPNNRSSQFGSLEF
Chain of UniProt P51790 (P51790 whole entry, looked up): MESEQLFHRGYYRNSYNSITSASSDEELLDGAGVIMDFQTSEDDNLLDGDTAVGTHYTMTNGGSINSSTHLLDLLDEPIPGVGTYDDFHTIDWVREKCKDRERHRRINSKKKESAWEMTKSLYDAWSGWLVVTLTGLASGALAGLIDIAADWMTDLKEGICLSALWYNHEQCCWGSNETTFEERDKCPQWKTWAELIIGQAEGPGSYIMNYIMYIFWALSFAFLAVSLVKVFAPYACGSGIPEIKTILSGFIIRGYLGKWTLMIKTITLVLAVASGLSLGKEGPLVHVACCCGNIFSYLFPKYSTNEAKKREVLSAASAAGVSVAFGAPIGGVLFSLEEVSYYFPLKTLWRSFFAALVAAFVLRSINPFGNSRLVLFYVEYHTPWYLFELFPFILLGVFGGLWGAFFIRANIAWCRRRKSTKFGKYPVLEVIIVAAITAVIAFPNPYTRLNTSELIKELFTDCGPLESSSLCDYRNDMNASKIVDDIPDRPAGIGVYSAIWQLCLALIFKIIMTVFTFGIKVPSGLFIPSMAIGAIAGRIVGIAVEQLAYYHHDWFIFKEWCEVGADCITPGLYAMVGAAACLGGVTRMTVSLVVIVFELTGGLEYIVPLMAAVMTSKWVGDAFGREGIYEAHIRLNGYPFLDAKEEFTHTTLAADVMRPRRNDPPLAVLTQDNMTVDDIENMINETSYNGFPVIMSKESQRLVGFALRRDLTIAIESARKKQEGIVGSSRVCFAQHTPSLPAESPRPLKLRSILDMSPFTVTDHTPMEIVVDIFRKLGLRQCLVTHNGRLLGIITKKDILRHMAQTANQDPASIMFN
Chain of UniProt Q14004 (Q14004 whole entry, looked up): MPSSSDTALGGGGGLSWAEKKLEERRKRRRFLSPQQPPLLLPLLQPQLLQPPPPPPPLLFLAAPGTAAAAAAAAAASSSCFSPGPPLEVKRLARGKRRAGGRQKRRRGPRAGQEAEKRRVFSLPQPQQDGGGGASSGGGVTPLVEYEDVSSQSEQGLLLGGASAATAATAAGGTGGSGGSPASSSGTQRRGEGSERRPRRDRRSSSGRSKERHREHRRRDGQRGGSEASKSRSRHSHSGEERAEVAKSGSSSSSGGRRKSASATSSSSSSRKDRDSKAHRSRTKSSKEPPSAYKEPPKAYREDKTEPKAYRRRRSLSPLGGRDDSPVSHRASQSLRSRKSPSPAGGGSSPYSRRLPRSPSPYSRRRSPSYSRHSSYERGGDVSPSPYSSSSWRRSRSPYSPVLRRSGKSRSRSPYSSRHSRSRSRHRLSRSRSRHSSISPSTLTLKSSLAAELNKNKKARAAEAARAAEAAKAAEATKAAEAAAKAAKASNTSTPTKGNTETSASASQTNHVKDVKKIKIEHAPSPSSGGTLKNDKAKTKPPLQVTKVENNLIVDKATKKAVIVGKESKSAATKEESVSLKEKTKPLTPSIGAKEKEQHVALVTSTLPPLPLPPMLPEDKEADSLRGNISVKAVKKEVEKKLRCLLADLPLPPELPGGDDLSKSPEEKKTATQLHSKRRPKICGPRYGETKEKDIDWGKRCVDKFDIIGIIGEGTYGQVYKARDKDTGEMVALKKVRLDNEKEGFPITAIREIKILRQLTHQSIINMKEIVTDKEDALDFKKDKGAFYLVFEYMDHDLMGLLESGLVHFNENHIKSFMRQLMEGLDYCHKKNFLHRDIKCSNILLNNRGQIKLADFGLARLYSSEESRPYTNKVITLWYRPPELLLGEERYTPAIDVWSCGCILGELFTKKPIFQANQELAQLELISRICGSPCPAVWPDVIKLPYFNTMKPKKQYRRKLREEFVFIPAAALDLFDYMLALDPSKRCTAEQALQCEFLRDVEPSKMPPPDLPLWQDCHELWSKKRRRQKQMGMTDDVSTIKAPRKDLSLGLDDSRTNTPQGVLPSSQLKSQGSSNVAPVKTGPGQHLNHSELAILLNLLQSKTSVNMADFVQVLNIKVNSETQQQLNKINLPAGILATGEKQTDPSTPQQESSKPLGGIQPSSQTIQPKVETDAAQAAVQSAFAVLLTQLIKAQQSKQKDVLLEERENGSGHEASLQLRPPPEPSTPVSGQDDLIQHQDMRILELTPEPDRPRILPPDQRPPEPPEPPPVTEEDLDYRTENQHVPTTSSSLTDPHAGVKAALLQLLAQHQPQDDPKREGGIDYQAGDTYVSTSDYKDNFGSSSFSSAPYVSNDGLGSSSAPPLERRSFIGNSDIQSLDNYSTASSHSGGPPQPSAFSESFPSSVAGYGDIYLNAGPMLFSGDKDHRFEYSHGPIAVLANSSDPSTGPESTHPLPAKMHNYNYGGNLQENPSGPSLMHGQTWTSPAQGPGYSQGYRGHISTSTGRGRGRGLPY
Chain of UniProt Q8N1A6 (Q8N1A6 whole entry, looked up): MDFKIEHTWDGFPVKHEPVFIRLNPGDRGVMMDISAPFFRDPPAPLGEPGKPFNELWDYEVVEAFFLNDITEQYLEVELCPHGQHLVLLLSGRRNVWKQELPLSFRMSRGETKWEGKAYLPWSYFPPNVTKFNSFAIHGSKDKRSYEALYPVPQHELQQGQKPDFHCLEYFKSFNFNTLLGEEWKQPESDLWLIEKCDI
Chain of UniProt Q6NZI2 (Q6NZI2 whole entry, looked up): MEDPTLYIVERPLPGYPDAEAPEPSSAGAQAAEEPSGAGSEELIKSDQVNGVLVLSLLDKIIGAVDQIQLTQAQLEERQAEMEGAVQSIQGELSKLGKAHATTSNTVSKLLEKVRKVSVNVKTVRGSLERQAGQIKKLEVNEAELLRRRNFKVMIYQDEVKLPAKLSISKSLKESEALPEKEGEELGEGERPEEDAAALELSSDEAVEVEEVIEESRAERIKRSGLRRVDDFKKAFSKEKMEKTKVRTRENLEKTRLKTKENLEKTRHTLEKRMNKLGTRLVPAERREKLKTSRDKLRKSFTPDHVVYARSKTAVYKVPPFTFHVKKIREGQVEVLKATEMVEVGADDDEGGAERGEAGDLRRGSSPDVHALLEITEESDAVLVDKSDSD

Compound in the first test: CC1=CC=C(C=C1)SC2=C3C=C(SC3=CN=C2)C(=O)N
The test is described as follows: log2 fold change, soluble protein after heating vs DMSO (PISA); higher = thermal stabilisation; K562 cells, 10 uM, 30 min; active = over 0.2 and 3.5 SD of the protein, either way, in both replicates (recomputed). A digest of the protocol:
(§1)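 For each measurement, 10 μM compound was applied for 30 min to K562 cells at 2×10^6 cells/mL. Aliquots were heated for 3 min across 48°C-58°C, pooled, and extracted in PBS with 0.5% NP-40 at 4°C; the supernatant after 21,000xg for 90 min was soluble protein. This was quantified by TMTpro 16plex LC-MS/MS with channel sums equalised, and thermal stability was reported relative to control samples from duplicates, on a log2 fold-change scale.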
As for CDCA2 (UniProt Q69YH5), the log2 fold change was -0.047 (inactive).

On to COPS8 (UniProt Q99627), for which the log2 fold change was 0 (inactive).

Turning to CASP9 (UniProt P55211), the log2 fold change was 0.032 (inactive).

In the case of CNOT4 isoform 6 (UniProt O95628), the log2 fold change was 0.005 (inactive).

With CNOT2 (UniProt Q9NZN8), the log2 fold change is -0.027 (inactive).

CCAR2 isoform 2 (UniProt Q8N163): the log2 fold change was -0.017 (inactive).

Turning to COX6B1 (UniProt P14854), the log2 fold change is 0.136 (inactive).

Consider COPS3 (UniProt Q9UNS2), for which the log2 fold change is 0.009 (inactive).

In the case of CDAN1 (UniProt Q8IWY9), the log2 fold change was -0.071 (inactive).

Regarding CRTC2 (UniProt Q53ET0), the log2 fold change is -0.051 (inactive).

Take COASY isoform 2 (UniProt Q13057): the log2 fold change is 0.057 (inactive).

Take CDC26 (UniProt Q8NHZ8): the log2 fold change was -0.025 (inactive).

As to CPSF1 (UniProt Q10570), the log2 fold change is -0.123 (inactive).

On to CSNK2A2 (UniProt P19784), for which the log2 fold change is 0.021 (inactive).

CLCN3 isoform 2 (UniProt P51790): the log2 fold change is 0.008 (inactive).

Turning to CAVIN1 (UniProt Q6NZI2), the log2 fold change was -0.051 (inactive).

Regarding CBX5 (UniProt P45973), the log2 fold change is 0.073 (inactive).

As to CAMK2G isoform 6 (UniProt Q13555), the log2 fold change is 0.131 (inactive).

Consider CNTN4 (UniProt Q8IWV2), for which the log2 fold change is 0.035 (inactive).

On to CDK13 (UniProt Q14004), for which the log2 fold change is -0.047 (inactive).

With CDK9 isoform 2 (UniProt P50750), the log2 fold change is -0.001 (inactive).

Turning to CDKN2AIP (UniProt Q9NXV6), the log2 fold change was -0.076 (inactive).

C1D (UniProt Q13901): the log2 fold change was -0.015 (inactive).

For the target COX5B (UniProt P10606), the log2 fold change was 0.037 (inactive).

In the case of CLTB (UniProt P09497), the log2 fold change is -0.007 (inactive).

On to CHD3 isoform 3 (UniProt Q12873), for which the log2 fold change is 0.016 (inactive).

Regarding CELF2 isoform 3 (UniProt O95319), the log2 fold change was 0.112 (inactive).

For the target CSNK1D (UniProt P48730), the log2 fold change was -0.033 (inactive).

As to CDK5 (UniProt Q00535), the log2 fold change is 0.001 (inactive).

With CASP2 (UniProt P42575), the log2 fold change was 0.215 (inactive).

Regarding CLINT1 isoform 3 (UniProt Q14677), the log2 fold change was -0.094 (inactive).

Regarding CAMKK2 (UniProt Q96RR4), the log2 fold change is -0.044 (inactive).

For the target CDK11B (UniProt P21127), the log2 fold change was -0.109 (inactive).

With C4orf33 (UniProt Q8N1A6), the log2 fold change was 0.049 (inactive).

Take CALCOCO2 isoform 4 (UniProt Q13137): the log2 fold change is 0.006 (inactive).

Compound in another test: CC1=NC(=CC=C1)C2=C(N=C(N2)C(C)(C)C)C3=CC4=NC=CN=C4C=C3
The description is as above. Summed up:
as §1
CDCA2 (UniProt Q69YH5): the log2 fold change was -0.299 (inactive).

As for COPS8 (UniProt Q99627), the log2 fold change was -0.09 (inactive).

As for CASP9 (UniProt P55211), the log2 fold change is 0.021 (inactive).

Turning to CNOT4 isoform 6 (UniProt O95628), the log2 fold change is 0.023 (inactive).

CNOT2 (UniProt Q9NZN8): the log2 fold change is 0.008 (inactive).

On to CCAR2 isoform 2 (UniProt Q8N163), for which the log2 fold change was 0.001 (inactive).

For COX6B1 (UniProt P14854), the log2 fold change is 0.016 (inactive).

COPS3 (UniProt Q9UNS2): the log2 fold change is 0.034 (inactive).

Turning to CDAN1 (UniProt Q8IWY9), the log2 fold change is -0.022 (inactive).

For CRTC2 (UniProt Q53ET0), the log2 fold change was 0.017 (inactive).

In the case of COASY isoform 2 (UniProt Q13057), the log2 fold change is 0.029 (inactive).

For the target CDC26 (UniProt Q8NHZ8), the log2 fold change is 0.021 (inactive).

Take CPSF1 (UniProt Q10570): the log2 fold change is -0.083 (inactive).

With CSNK2A2 (UniProt P19784), the log2 fold change was 0.005 (inactive).

Turning to CLCN3 isoform 2 (UniProt P51790), the log2 fold change was 0.061 (inactive).

Take CAVIN1 (UniProt Q6NZI2): the log2 fold change was -0.027 (inactive).

As for CBX5 (UniProt P45973), the log2 fold change was 0.113 (inactive).

As for CAMK2G isoform 6 (UniProt Q13555), the log2 fold change is -0.011 (inactive).

For CNTN4 (UniProt Q8IWV2), the log2 fold change was -0.244 (inactive).

On to CDK13 (UniProt Q14004), for which the log2 fold change is 0.056 (inactive).

Turning to CDK9 isoform 2 (UniProt P50750), the log2 fold change is -0.084 (inactive).

As to CDKN2AIP (UniProt Q9NXV6), the log2 fold change was 0.008 (inactive).

In the case of C1D (UniProt Q13901), the log2 fold change is -0.045 (inactive).

For the target COX5B (UniProt P10606), the log2 fold change is -0.008 (inactive).

For the target CLTB (UniProt P09497), the log2 fold change is 0.037 (inactive).

As to CHD3 isoform 3 (UniProt Q12873), the log2 fold change was -0.077 (inactive).

For CELF2 isoform 3 (UniProt O95319), the log2 fold change was -0.006 (inactive).

As for CSNK1D (UniProt P48730), the log2 fold change is -0.018 (inactive).

On to CDK5 (UniProt Q00535), for which the log2 fold change was -0.008 (inactive).

As for CASP2 (UniProt P42575), the log2 fold change was 0.056 (inactive).

On to CLINT1 isoform 3 (UniProt Q14677), for which the log2 fold change is -0.09 (inactive).

For CAMKK2 (UniProt Q96RR4), the log2 fold change is -0.009 (inactive).

Regarding CDK11B (UniProt P21127), the log2 fold change is 0.071 (inactive).

Turning to C4orf33 (UniProt Q8N1A6), the log2 fold change is -0.049 (inactive).

For the target CALCOCO2 isoform 4 (UniProt Q13137), the log2 fold change is 0.012 (inactive).
